Consider one molecule from ChEMBL document CHEMBL2218924, “A broad activity screen in support of a chemogenomic map for kinase signalling research and drug discovery” (Biochem J, 2013).

The target in assay [1] is T1, Ephrin type-A receptor 3 (Homo sapiens) (UniProt P29320).
T1 sequence (whole entry): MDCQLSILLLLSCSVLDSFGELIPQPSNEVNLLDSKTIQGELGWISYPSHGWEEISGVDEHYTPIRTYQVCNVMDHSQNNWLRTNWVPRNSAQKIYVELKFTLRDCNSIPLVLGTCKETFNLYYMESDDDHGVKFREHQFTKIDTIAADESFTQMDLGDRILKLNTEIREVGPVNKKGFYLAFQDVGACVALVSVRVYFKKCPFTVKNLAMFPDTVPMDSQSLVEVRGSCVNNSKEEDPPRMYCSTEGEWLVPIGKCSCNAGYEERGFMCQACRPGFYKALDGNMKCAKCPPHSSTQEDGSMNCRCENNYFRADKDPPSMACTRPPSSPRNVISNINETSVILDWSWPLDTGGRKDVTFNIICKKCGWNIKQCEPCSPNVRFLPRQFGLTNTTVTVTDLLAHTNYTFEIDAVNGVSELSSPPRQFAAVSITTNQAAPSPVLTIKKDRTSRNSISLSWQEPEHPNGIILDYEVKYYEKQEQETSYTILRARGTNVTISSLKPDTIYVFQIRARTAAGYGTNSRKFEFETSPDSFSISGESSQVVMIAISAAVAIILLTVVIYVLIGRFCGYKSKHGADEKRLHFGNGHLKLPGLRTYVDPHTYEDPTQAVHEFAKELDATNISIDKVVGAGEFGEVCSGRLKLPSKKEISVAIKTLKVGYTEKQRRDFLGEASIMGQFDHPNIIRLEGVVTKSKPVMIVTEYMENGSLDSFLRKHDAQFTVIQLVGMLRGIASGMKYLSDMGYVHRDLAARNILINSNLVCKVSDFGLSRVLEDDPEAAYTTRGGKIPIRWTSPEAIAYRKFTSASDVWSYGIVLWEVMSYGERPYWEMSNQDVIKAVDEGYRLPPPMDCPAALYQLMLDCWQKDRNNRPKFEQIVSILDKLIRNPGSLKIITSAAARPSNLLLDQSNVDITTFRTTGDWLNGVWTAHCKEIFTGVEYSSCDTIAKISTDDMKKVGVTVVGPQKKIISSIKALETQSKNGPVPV
To be noted: at 10 µM.

Assay [2] addresses Ephrin type-A receptor 4 (Homo sapiens) (UniProt P54764). To be noted: at 1 µM.
Assay [3] has the same target. To be noted: at 10 µM.
For assay [4], the target named is Ephrin type-A receptor 5 (Homo sapiens) (UniProt P54756). To be noted: at 1 µM.
Assay [5] has the same target. To be noted: at 10 µM.
In assay [6] the target is Ephrin type-A receptor 7 (Homo sapiens) (UniProt Q15375). As to conditions: at 1 µM.
The target is the same in assay [7]. To be noted: at 10 µM.
Assay [8] has as its target T2, Ephrin type-A receptor 8 (Homo sapiens) (UniProt P29322).
T2 sequence (whole entry): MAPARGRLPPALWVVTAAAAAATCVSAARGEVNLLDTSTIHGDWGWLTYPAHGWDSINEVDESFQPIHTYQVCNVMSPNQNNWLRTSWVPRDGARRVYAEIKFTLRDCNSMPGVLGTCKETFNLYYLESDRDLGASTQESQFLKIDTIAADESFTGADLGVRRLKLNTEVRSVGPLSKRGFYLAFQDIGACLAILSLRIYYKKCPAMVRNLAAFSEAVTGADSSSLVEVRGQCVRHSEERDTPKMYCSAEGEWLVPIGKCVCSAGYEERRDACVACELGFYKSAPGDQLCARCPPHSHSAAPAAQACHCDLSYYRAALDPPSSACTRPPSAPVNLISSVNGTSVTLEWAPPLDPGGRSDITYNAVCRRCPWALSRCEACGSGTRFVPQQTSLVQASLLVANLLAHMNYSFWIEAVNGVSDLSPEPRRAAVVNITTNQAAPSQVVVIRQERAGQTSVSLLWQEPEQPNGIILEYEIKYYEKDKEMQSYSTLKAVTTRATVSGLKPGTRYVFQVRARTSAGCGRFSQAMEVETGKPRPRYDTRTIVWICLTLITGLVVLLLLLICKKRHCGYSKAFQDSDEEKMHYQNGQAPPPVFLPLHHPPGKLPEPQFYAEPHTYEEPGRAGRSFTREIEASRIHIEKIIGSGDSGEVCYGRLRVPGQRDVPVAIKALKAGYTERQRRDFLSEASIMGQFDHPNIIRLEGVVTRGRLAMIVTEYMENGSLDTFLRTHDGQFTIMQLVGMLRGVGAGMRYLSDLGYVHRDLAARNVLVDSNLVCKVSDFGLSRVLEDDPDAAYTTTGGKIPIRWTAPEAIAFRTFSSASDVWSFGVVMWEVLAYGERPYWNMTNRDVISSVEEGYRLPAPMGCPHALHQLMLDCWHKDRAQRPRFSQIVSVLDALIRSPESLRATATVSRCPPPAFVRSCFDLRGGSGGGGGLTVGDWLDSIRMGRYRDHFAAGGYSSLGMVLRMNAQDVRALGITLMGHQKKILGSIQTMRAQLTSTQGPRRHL
To be noted: at 1 µM.

In assay [9] the target is T3, Ephrin type-B receptor 1 (Homo sapiens) (UniProt P54762).
T3 sequence (whole entry): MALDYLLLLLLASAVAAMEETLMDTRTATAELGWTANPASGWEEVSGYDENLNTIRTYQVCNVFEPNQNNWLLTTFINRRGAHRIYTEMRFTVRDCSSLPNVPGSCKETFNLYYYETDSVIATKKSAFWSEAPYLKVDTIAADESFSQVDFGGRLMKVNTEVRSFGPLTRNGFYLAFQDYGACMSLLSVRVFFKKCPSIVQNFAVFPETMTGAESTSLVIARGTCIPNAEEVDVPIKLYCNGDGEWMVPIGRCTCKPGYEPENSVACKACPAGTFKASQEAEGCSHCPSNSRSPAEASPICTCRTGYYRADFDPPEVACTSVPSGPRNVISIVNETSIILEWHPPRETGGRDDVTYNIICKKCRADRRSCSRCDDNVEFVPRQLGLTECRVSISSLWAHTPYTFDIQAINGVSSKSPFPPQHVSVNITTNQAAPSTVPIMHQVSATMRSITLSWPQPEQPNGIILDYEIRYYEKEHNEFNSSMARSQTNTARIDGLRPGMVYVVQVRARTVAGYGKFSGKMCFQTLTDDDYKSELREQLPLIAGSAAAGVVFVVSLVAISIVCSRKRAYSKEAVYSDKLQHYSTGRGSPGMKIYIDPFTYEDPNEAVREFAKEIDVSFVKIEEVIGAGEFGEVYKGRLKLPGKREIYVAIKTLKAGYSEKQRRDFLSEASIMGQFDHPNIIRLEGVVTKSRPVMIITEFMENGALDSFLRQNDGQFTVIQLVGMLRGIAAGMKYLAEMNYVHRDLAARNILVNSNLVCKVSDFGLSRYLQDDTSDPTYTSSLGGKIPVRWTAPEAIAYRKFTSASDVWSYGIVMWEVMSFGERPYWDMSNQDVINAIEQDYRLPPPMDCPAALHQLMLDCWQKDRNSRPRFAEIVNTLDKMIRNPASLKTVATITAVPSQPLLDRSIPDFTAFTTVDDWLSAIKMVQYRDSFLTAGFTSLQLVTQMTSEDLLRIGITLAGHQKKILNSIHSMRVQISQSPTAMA
As to conditions: at 1 µM.

Sequence of Ephrin type-A receptor 5 (Homo sapiens) (P54756 whole entry): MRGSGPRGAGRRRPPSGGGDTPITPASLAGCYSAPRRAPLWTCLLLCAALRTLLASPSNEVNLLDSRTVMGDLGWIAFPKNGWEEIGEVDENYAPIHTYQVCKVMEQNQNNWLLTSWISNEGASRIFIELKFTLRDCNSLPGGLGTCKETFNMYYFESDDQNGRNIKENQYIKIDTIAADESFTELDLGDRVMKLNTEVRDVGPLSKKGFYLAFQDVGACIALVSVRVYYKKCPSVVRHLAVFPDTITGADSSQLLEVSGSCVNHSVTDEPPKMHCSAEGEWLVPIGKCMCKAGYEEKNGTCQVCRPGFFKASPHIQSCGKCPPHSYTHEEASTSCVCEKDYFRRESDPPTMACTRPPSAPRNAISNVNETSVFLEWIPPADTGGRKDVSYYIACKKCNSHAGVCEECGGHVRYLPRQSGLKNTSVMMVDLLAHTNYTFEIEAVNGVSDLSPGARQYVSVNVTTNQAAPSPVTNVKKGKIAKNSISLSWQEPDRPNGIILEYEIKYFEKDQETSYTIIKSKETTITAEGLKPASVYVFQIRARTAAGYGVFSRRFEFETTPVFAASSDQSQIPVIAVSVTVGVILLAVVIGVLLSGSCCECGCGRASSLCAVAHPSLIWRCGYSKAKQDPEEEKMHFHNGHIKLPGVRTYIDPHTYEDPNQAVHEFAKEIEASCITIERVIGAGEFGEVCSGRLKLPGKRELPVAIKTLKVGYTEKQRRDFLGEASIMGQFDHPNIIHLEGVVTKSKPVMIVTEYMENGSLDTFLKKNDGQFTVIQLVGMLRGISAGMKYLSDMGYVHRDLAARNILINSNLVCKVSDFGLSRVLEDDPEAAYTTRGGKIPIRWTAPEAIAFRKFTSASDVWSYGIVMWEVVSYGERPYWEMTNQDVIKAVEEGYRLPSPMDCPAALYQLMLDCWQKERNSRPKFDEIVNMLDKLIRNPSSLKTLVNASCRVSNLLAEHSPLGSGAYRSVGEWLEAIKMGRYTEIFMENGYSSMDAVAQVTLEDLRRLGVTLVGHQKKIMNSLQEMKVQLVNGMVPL
Sequence of Ephrin type-A receptor 7 (Homo sapiens) (Q15375 28-998 limits assumed): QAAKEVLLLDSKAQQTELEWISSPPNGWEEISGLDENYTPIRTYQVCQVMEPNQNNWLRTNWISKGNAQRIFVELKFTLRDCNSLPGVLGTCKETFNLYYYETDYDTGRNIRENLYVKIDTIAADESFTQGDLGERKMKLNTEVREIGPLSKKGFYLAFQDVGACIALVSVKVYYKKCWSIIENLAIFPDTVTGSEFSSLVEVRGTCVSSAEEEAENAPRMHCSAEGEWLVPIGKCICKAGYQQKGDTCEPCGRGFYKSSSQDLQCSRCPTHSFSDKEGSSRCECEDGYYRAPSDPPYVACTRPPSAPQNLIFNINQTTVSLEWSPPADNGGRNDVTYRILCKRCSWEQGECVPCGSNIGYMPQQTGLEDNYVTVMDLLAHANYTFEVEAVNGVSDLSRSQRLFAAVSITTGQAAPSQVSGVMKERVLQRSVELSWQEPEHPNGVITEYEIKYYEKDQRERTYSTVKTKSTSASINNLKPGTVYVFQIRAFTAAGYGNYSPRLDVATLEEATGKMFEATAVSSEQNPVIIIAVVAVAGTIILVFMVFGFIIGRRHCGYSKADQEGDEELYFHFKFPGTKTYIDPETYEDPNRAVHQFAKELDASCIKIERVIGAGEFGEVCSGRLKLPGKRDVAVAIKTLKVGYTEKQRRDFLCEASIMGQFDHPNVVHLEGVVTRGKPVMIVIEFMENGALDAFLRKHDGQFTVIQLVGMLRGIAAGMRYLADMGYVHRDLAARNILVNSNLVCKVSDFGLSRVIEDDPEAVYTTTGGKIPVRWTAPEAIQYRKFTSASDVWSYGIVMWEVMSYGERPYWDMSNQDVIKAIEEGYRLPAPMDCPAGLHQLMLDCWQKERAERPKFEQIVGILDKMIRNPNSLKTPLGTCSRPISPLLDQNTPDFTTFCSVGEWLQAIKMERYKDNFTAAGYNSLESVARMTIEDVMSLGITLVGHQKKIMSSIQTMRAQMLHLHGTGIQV
Sequence of Ephrin type-A receptor 4 (Homo sapiens) (P54764 whole entry): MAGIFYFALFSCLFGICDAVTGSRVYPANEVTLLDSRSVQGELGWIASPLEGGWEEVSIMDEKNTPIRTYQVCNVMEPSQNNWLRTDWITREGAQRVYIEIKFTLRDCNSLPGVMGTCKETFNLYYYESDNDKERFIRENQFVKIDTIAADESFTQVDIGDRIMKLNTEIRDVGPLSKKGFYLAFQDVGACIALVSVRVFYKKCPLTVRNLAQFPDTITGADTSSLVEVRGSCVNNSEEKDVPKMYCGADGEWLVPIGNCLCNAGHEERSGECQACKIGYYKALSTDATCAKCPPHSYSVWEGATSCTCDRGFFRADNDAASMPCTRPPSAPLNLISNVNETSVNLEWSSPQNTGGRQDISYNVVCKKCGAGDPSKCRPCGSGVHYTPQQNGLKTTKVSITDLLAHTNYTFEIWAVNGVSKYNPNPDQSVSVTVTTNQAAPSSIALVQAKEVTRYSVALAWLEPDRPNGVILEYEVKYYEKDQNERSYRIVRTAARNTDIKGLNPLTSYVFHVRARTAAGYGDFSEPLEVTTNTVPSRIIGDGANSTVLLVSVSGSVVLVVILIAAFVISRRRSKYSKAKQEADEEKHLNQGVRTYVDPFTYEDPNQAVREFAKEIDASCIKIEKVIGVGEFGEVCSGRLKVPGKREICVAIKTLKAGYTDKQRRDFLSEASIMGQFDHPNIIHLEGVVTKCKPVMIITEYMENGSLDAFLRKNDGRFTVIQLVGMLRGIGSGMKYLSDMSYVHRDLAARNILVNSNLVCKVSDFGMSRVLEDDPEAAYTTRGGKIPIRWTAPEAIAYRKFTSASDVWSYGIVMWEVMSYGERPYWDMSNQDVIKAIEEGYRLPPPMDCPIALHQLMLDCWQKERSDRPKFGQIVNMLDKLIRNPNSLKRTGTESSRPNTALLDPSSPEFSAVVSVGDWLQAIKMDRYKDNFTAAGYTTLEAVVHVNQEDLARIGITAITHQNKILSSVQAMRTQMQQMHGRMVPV

As usually defined, the residual activity is the signal under treatment as a percentage of the control signal. As for `CC[n+]1c(/C=C/N(C)c2ccccc2)n(-c2ccccc2)c2ccc(-c3nc4ccccc4s3)cc21`, the residual activity in assay [1] was 92%; in [2], 106%; in assay [3] it was 85%; in assay [4] it was 120%; in assay [5], 110%; in assay [6], 108%. Besides, the residual activity in assay [7] came out at 96%; in assay [8], 114%; in assay [9] it was 103%.
